The record followed here is PubChem BioAssay (NCI).

Assay [1] in a line: NCI Yeast Anticancer Drug Screen. Data for the rad50 strain (AID 155).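 Further: 0% = growth of vehicle-only cultures of the same strain.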 The note with it: S. cerevisiae rad50 strain growth inhibition, stronger effect = higher value; at 50.0 µM unless noted. Summed up:
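Inhibition values express reduced yeast growth in compound-treated cultures relative to vehicle-treated controls.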

Assay [2] is described as follows: NCI Yeast Anticancer Drug Screen. Data for the mec2-1 strain (AID 157). The following applies: S. cerevisiae mec2-1 strain, stronger effect = higher value; at 50.0 µM unless noted. Summed up:
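Readout is yeast growth inhibition, normalised to vehicle-treated controls, in the mec2-1 strain exposed to compound.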

A short description of assay [3]: NCI Yeast Anticancer Drug Screen. Data for the sgs1 mgt1 strain (AID 161).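 Further: 0% = growth of cultures given vehicle only.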 The following applies: S. cerevisiae sgs1 mgt1 strain, stronger effect = higher value; at 50.0 µM unless noted. Summed up:
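Percent growth inhibition was derived by comparing compound-exposed mutant yeast with vehicle-exposed cultures. The strain carries alterations in DNA damage repair.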

The nature of assay [4]: NCI Yeast Anticancer Drug Screen. Data for the cln2 rad14 strain (AID 165).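 Further: 0% = growth equal to vehicle treated cultures.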 The note with it: S. cerevisiae cln2 rad14 strain, stronger effect = higher value; at 50.0 µM unless noted. The gist of the method:
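Relative to vehicle controls, growth inhibition of compound-treated cln2 rad14 yeast was recorded.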

Assay [5] is described as follows: NCI Yeast Anticancer Drug Screen. Data for the bub3 strain (AID 167). The note with it: S. cerevisiae bub3 mutant strain, stronger effect = higher value; at 50.0 µM unless noted. The gist of the method:
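Steps: expose the mutant yeast strain to compound; grow alongside vehicle-treated cultures; measure growth; express inhibition against the vehicle cultures.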

Assay [6] can be described thus: NCI Yeast Anticancer Drug Screen. Data for the mlh1 rad18 strain (AID 175). The following applies: S. cerevisiae mlh1 rad18 strain growth inhibition, stronger effect = higher value; at 50.0 µM unless noted. Summed up: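 Test agents were incubated with a yeast strain of defined genotype (DNA damage repair defect). Inhibition of growth was derived by comparison with vehicle-exposed cultures.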

Molecules are shown by their SMILES. Several values for one entry are separate records, joined by “and”; a condition that tells them apart may be missing. Identical values can stand only once. The panel holds about 79,000 compounds, 15% with a hit somewhere; the sample as a whole holds those more often. Values without a mark were called inactive. Activity calls are given as the source filed them. No stated cut-off is given here; in the data, active means growth inhibition above about 70%; inactive means the rest.

Consider `O=C(Nc1ccc(Br)c2ccccc12)c1ccc2ccccc2c1O`, for which the growth inhibition in assay [1] was -0.05%; in assay [2] it was -2.1%; in assay [3], -26.1%; in assay [4], -11.2%; in assay [5] it was -37.5%; in assay [6] it was -78.8%.

As for `NCCCCCN`, the growth inhibition in assay [1] was 14.4%; in assay [2], -1.05%; in assay [3], -15.9%; in assay [4] it was 12.3%; in assay [5], -16.7%; in assay [6], -1.45%.

Consider `COC1=CC(=O)c2cc3ccc(OC)c(N)c3nc2C1=O`, for which the growth inhibition in assay [1] was 12.8%; in assay [2] it was -7.2%; in assay [3], 5.45%; in assay [4], -4.2%; in assay [5] it was 13.3%; in assay [6], -10.9%.

On to `COCCOC(=O)c1ccc(C)cc1`, for which the growth inhibition in assay [1] is 9.8%; in assay [2], 17.8%; in assay [3] it was 10.6%; in assay [4], 14.8%; in assay [5] it was 12.1%; in assay [6] it was 8.1%.

As for `O=c1c2ccccc2[nH]c(=S)n1C1CCCC1`, the growth inhibition in assay [1] is -7.85%; in assay [2] it was -6.55%; in assay [3] it was 15.1%; in assay [4], -19.9%; in assay [5] it was 39.4%; in assay [6], -2.15%.

With `COC(=O)c1cc(NC(=O)Nc2cccc(C(C)=O)c2)cc(C(=O)OC)c1`, the growth inhibition in assay [1] was -9.75%; in assay [2] it was 31.2%; in assay [3], 25.6%; in assay [4], -10.2%; in assay [5], 37.6%; in assay [6], 36.4%.

Regarding `C/C(=N/NC(N)=S)c1c(C)[nH]c2ccccc12`, the growth inhibition was 3.1% in assay [1]; 10.2% in assay [2]; -7.7% in assay [3]; -78.8% in assay [4]; -45% in assay [5]; 0.95% in assay [6].

For `Cn1nc2ccc3nccc(N4CCN(CCO)CC4)c3c2n1`, the growth inhibition was -25.6% in assay [1]; -6.9% in assay [2]; -21.6% in assay [3]; -17.1% in assay [4]; -8.45% in assay [5]; -15% in assay [6].

In the case of `COC(=O)C(=O)C(C(=O)C(=O)Nc1cccc(C(C)=O)c1)c1nc2ccccc2[nH]c1=O` (stereo not given), the growth inhibition was 2.7% in assay [1]; -9.45% in assay [2]; 2.15% in assay [3]; 14.2% in assay [4]; -18.9% in assay [5]; 3.5% in assay [6].

Turning to `Cc1[nH]c(=O)nc2nc3ccc(Cl)cc3c(N(CCO)CCO)c12`, the growth inhibition in assay [1] was -24.3%; in assay [2], -20.8%; in assay [3] it was -12.8%; in assay [4] it was 19.2%; in assay [5] it was 19.9%; in assay [6] it was -8.7%.

Turning to `CC(=O)c1cc(Cc2cc(C)cc(C)c2O)c(O)c(Cc2cc(C)cc(C)c2O)c1`, the growth inhibition in assay [1] is 18.9%; in assay [2], 11.6%; in assay [3], 28.9%; in assay [4] it was 33.7%; in assay [5], 17.4%; in assay [6], 4.05%.

For `Cc1ccc(NP(=O)(Nc2ccc(C)cc2)c2ccc([N+](=O)[O-])cc2)cc1`, the growth inhibition in assay [1] is 93.2% (active); in assay [2], 94.2% (active); in assay [3], 92.7% (active); in assay [4], 92.1% (active); in assay [5] it was 85.3% (active); in assay [6] it was 95.6% (active).

As to `FC(F)(F)c1ccc2ccc3ccc(Cl)cc3c2c1`, the growth inhibition is -7.5% in assay [1]; -24% in assay [2]; -4.3% in assay [3]; -10.4% in assay [4]; 21.6% in assay [5]; -6.55% in assay [6].

As to `OCCN1CCCCCCC1`, the growth inhibition in assay [1] was -2% and 0.2%; in assay [2] it was -6.15% and -3.8%; in assay [3] it was -4.6% and 0.65%; in assay [4], -0.45% and 5.6%; in assay [5], -6.3% and 10.1%; in assay [6], -7.5% and -0.3%.

`Cc1nc2c3c(ccc2[nH]c1=O)C(=O)c1ccccc1C3=O`: the growth inhibition in assay [1] is 19.4%; in assay [2] it was 11.6%; in assay [3] it was 17.7%; in assay [4] it was 16.9%; in assay [5], 13.9%; in assay [6] it was 38.2%.

Take `NC(N)=N/N=C(\c1ccc(C(F)(F)F)cc1)c1ccc(Cl)c(Cl)c1`: the growth inhibition in assay [1] is 99.5% (active); in assay [2], 99.5% (active); in assay [3], 99.7% (active); in assay [4] it was 99.2% (active); in assay [5], 99.3% (active); in assay [6], 99.7% (active).

`Cc1nc2ccccc2c2ccc([N+](=O)[O-])cc12`: the growth inhibition in assay [1] is 13.5%; in assay [2], 4.45%; in assay [3], 0.25%; in assay [4], -31.1%; in assay [5], -4.6%; in assay [6] it was 12.3%.

For `CCC(C)C(C#N)(CCN(CC)CC)c1ccccc1` (stereo not given), the growth inhibition in assay [1] is 15.2%; in assay [2] it was 12.6%; in assay [3], 28.4%; in assay [4], 7.3%; in assay [5] it was 32.9%; in assay [6] it was 14.5%.

With `CC(=O)OC/C(=C/C#N)C1CCC2C3CC=C4CC(OC(C)=O)CCC4(C)C3CCC12C` (stereo not given), the growth inhibition in assay [1] was 15.6%; in assay [2] it was -1.25%; in assay [3] it was -3.75%; in assay [4], -12.8%; in assay [5], -2.15%; in assay [6], 8.65%.

Take `CN(N)c1nc(N)c(C#N)c(C#N)c1C#N`: the growth inhibition in assay [1] was -16.8%; in assay [2] it was -22.5%; in assay [3], -4.9%; in assay [4] it was 11.7%; in assay [5] it was -2.65%; in assay [6] it was 3.9%.
